# Inconclusive results are not listed. Activity calls are given as the source filed them. Calls follow the shape of the full dose curve.
# Test: qHTS assay to identify small molecule agonists of the NFkB signaling pathway - cell viability counter screen (AID 1159515); also: nearly all actives have a fitted effect of over 55% in size
# Conditions: NFkB-bla ME-180 viability, CellTiter-Glo luminescence, 5 h; series mostly up to 61 µM; activity, negative = cytotoxic: at the top concentration
# Excerpt: National Center for Advancing Translational Sciences [NCATS]
# NIH Chemical Genomics Center [NCGC]
# U.S. Environmental Protection Agency [EPA]
# National Institutes of Environmental Health Sciences [NIEHS]
# National Toxicology Program [NTP]
# U.S. Food and Drug Administration [FDA]
# Transcription factors and their stimulated target gene expression play pivotal roles across many cellular processes including responses to environmental stimuli. Proper regulation of associated pathways is critical to maintain cell health and function. Constitutive activation of transcription factor pathways has been implicated in tumors as it may block cellular functions such as apoptosis and lead to invasion and metastasis. One important transcription factor that stimulates gene expression in response to cytokines, UV radiation, and other stimuli is nuclear factor-kappa B (NFkB). To measure activation of the NFkB pathway, the CellSensor NFkB-bla ME-180 cell line (Life Technologies, Carlsbad, CA) that stably expresses beta-lactamase reporter gene under the regulation of a NF-kB response element was used. This assay allows measurement of the NFkB pathway activity induced by compounds in a ME-180 cell line. This system quantitates NF-kB activity using a FRET-based assay system where beta-lactamase expression disrupts FRET, allowing for fluorescent measurement of activity. This cell line has been used to screen the Tox21 10K compound library and to identify compounds that induce the NFkB pathway activity. The cytotoxicity of the Tox21 compound library against the NFkB-bla ME-180 cell line was tested in parallel by measuring cell viability using the CellTiter-Glo assay in the same wells.
# Tox21 Assay Protocol Summary:
# NFkB-bla ME-180 cells were dispensed at 2,000 cells/6 uL of assay medium per well into black wall/clear-bottom 1536-well plates using a Multidrop Combi (ThermoFisher Scientific, Waltham, MA) dispenser. After the assay plates were incubated at 37 C and 5% CO2 for an overnight, 23 nL of compounds dissolved in DMSO, positive controls or DMSO only was transferred to the assay plate by a Pintool station (Kalypsys, San Diego, CA). The assay plates were incubated at 37 C and 5% CO2 for 5 hr. One uL of LiveBLAzer B/G FRET substrate (Life Technologies) was added using a Flying Reagent Dispenser (Aurora Discovery, San Diego, CA) and the plates were incubated at room temperature for 1.5 hr. Fluorescence intensity (405 nm excitation, 460 nm and 530 nm emissions) was measured using an Envision plate reader (PerkinElmer, Shelton, CT). For cytotoxicity, 3 ul/well of CellTiter-Glo reagent was added into the assay plates using an FRD. After 30 min incubation at room temperature, the luminescence intensity was measured using a ViewLux plate reader (PerkinElmer).
# % is scaled to controls: 0 for no effect and ±100 for the full control effect; potency is read from the fitted curve at half-maximal effect.
SMILES,Potency,"activity, negative = cytotoxic"
CC(O)C(=O)[O][Hg][c]1ccccc1 (stereo not given),0.871 µM (active),–
CCOP(=O)(OCC)Oc1nc(Cl)c(Cl)cc1Cl,–,0.677% (inactive)
CC(=O)[O-].CC(=O)[O-].CC(=O)[O-].[Cr+3],–,0.369% (inactive)
COP(=O)(OC)O/C(=C\Cl)c1cc(Cl)c(Cl)cc1Cl,–,-1.56% (inactive)
COP(=S)(OC)Oc1ccc([N+](=O)[O-])c(C)c1,–,-3.77% (inactive)
CSC1=N[C@@](C)(c2ccccc2)C(=O)N1Nc1ccccc1,–,3.57% (inactive)
O=[N+]([O-])c1cccc2cccc([N+](=O)[O-])c12,–,-1.46% [at 78.8 µM] (inactive)
O=C(N[C@H]1N=C(c2ccccc2F)c2cccc3c2N(CC3)C1=O)c1cc2ccccc2[nH]1,–,-15.3% (inactive)
Cc1ccc2cc3c(ccc4ccccc43)c3c2c1CC3,–,-6.37% (inactive)
N#Cc1sc2c(=O)c3ccccc3c(=O)c=2sc1C#N,1.95 µM (active),–
CSSC,–,3.63% [at 78.8 µM] (inactive)
CCCCC(CC)COC(=O)c1ccccc1C(=O)OCC(CC)CCCC (stereo not given),–,1.39% (inactive)
OCC(Br)CBr (stereo not given),–,-14.6% [at 78.8 µM] (inactive)
CC(C)(C)c1ccc(OP(=O)(Oc2ccccc2)Oc2ccccc2)cc1,–,-3.55% [at 78.8 µM] (inactive)
Oc1cc(Cl)c(Cl)c(Cl)c1Cl,–,-10.7% (inactive)
O.O.O.O.O.O.O.O=S(=O)([O-])[O-].[Co+2],–,-1.56% [at 78.8 µM] (inactive)
Clc1cc(Cl)c(-c2cc(Cl)c(Cl)cc2Cl)cc1Cl,–,-2.35% (inactive)
Nc1cc(Cl)ccc1Cl,–,-1.68% (inactive)
CC(Cc1ccc(O)cc1)NCC(O)c1cc(O)cc(O)c1 (stereo not given),–,12% (inactive)
CC(=O)[O][Pb]([c]1ccccc1)([c]1ccccc1)[c]1ccccc1,0.871 µM (active),–

SMILES,Potency,"activity, negative = cytotoxic"
O=C(O)[C@H](O)[C@@H](O)C(=O)O,–,-1.24% (inactive)
O=C(O)CCCCCCNC1c2ccccc2CCc2ccccc21,–,3.58% (inactive)
CCCCCCCCCCCCCCn1cc[n+](C)c1,–,-11.2% (inactive)
COc1ccc2c(c1OC)C(=O)O[C@@H]2[C@H]1c2cc3c(cc2CCN1C)OCO3,–,-11.2% (inactive)
C#CCC1=C(C)C(OC(=O)C2C(C=C(C)C)C2(C)C)CC1=O (stereo not given),–,12% (inactive)
C#CCO,–,0.804% (inactive)
CCO/N=C(\CC)C1=C(O)CC(c2c(C)cc(C)cc2C)CC1=O (stereo not given),–,-4.92% (inactive)
ClC1(Cl)C2(Cl)C3(Cl)C4(Cl)C(Cl)(Cl)C5(Cl)C3(Cl)C1(Cl)C5(Cl)C24Cl (stereo not given),–,4.41% (inactive)
CC1=C2C[C@H]3[C@@H](CC=C4C[C@@H](O)CC[C@@]43C)[C@@H]2CC[C@]12O[C@@H]1C[C@H](C)CN[C@H]1[C@H]2C,–,-7.73% (inactive)
CCN(CC)C(=S)S,13.8 µM (active),–
CNC(=O)Oc1cc(C)cc(C(C)C)c1,–,1.97% (inactive)
Cc1ccccc1OP(=O)(Oc1ccccc1C)Oc1ccccc1C,–,-8.64% [at 78.8 µM] (inactive)
CNC(=O)/C=C(\C)OP(=O)(OC)OC,–,6.84% (inactive)
Nc1nc(N)c(N)c(N)n1,–,-2.76% [at 78.8 µM] (inactive)
CCOP(=O)(OCC)Oc1cc(C)nc(C(C)C)n1,–,-11% [at 78.8 µM] (inactive)
C[N+]1(C)[C@@H]2CC[C@H]1CC(OC(=O)C(CO)c1ccccc1)C2 (stereo not given in full),–,-5.8% (inactive)
ClC1=C(Cl)[C@]2(Cl)[C@@H]3[C@H]4C[C@H]([C@@H]5O[C@H]45)[C@@H]3[C@@]1(Cl)C2(Cl)Cl,–,-11.5% (inactive)
CCC[CH2][Sn]([CH2]CCC)([CH2]CCC)[O][Sn]([CH2]CCC)([CH2]CCC)[CH2]CCC,0.24 µM (active),–
Clc1ccc(C2(Cn3cncn3)OCCO2)c(Cl)c1,–,8.73% (inactive)
Cc1cnc2c(C(=O)O)c(Cl)ccc2c1,–,0.818% (inactive)

# Source: PubChem BioAssay (Tox21)
